PubChem BioAssay (EPA / NIEHS)
Calls of active or inactive are those of the source. Rule for the calls: active = hit-call score of the fitted dose curve at least 0.9, where 1 is the maximum; inactive = score below 0.9.

Read-out: Urokinase-type plasminogen activator receptor (uPAR), PLAUR (gene 5329)
Experiment: BSK_4H_uPAR: BioMAP Diversity Plus: 4H Assay for Urokinase-type plasminogen activator receptor (uPAR) Biomarker Activity (AID 2283030)
Settings: primary human endothelial cells (HUVEC); actives raise or lower the signal
Protocol: BSK_4H is a cell-based, multiplexed-readout assay that uses umbilical vein endothelium, a human vascular primary cell, with measurements taken at 24 hours after chemical dosing in a 96-well plate.BSK_4HAR is an assay component measured in the BSK_4H assay. It measures uPAR antibody related to regulation of gene expression using ELISA technology.Data from the assay component BSK_4HAR was analyzed into 1 assay endpoint. This assay endpoint, BSK_4HAR, was analyzed with bidirectional fitting relative to DMSO as the negative control and baseline of activity. Using a type of binding reporter, gain or loss-of-signal activity can be used to understand changes in the signaling as they relate to the gene PLAUR. Furthermore, this assay endpoint can be referred to as a primary readout, because this assay has produced multiple assay endpoints where this one serves a signaling function. To generalize the intended target to other relatable targets, this assay endpoint is annotated to the cytokine intended target family, where the subfamily is plasmogen activator.
The levels of cell surface (or secreted, indicated by the prefix "s") biomarker endpoints were measured by ELISA. Overt cytotoxicity to cells in confluent adherent cultures (all systems other than the BT system) was assessed by measuring total protein levels using sulforhodamine B (SRB) staining in parallel cultures at the time of biomarker measurements, indicated as SRB endpoints. For proliferation assays for adherent cell types, individual cell types are cultured at sub-confluence and relative cell numbers quantified by SRB staining at time points optimized for each system (48 h: 3C and CASM3C systems; 72 h: BT and HDF3CGF systems; 96 h: SAg system). SRB was performed by staining cells with 0.1% SRB after fixation with 10% TCA and reading wells at 560 nm.Viability and proliferation of PBMC (T cells) was quantified by Alamar Blue reduction for the SAg and BT systems. For PBMC viability (referred to as PBMC Cytotoxicity within the assay endpoint names), cells were plated (75,000/well in a 96-well plate) and then chemical samples added for 1 h before addition of activators, SEB and TSST-1 (20 ng/mL final concentration each). Cells were incubated for 90 h. Then, Alamar Blue (20 uL/well) (Invitrogen, Cat DAL1100) was added for 6 h, and the plates were read with a fluorescence microplate reader at 546/580 nm (excitation/emission). For PBMC proliferation, cells were plated and activated as above but incubated for only 16 h prior to addition of Alamar Blue. Plates were read after 6 h.

SMILES | AC50 | outcome
CC(C)NC(=O)N1CC(=O)N(c2cc(Cl)cc(Cl)c2)C1=O | 23.1 µM (active) | 
O=C1C2CC=CCC2C(=O)N1SC(Cl)(Cl)Cl (stereo not given) |  | inactive
CCOP(=O)(OCC)Oc1nc(Cl)c(Cl)cc1Cl | 12 µM (active) | 
COC(=O)N(C(=O)N1CO[C@@]2(C(=O)OC)Cc3cc(Cl)ccc3C2=N1)c1ccc(OC(F)(F)F)cc1 |  | inactive
COC(=O)NS(=O)(=O)c1ccc(N)cc1 |  | inactive
CCCCC(C#N)(Cn1cncn1)c1ccc(Cl)cc1 (stereo not given) |  | inactive
CCN(CC)C(=O)C(C)Oc1cccc2ccccc12 (stereo not given) |  | inactive
CC1(C)CCC(=Cc2ccc(Cl)cc2)C1(O)Cn1cncn1 (stereo not given) |  | inactive
CCOC(=O)C(C)OC(=O)c1cc(Oc2ccc(C(F)(F)F)cc2Cl)ccc1[N+](=O)[O-] (stereo not given) | 10 µM (active) | 
COc1ccc(-c2ccccc2)cc1NNC(=O)OC(C)C |  | inactive
CS(=O)(=O)c1ccc(C(=O)C2C(=O)CCCC2=O)c([N+](=O)[O-])c1 |  | inactive
CC(C)C1(C)N=C(c2ncccc2C(=O)O)NC1=O (stereo not given) |  | inactive
COCC(=O)N(c1c(C)cccc1C)C(C)C(=O)OC (stereo not given) |  | inactive
OC(c1ccc(Cl)cc1)(c1ccc(Cl)cc1)C(Cl)(Cl)Cl | 31.4 µM (active) | 
Cc1ccc(N=CN(C)C=Nc2ccc(C)cc2C)c(C)c1 | 37.5 µM (active) | 
COCC(C)N(C(=O)CCl)c1c(C)csc1C (stereo not given) |  | inactive
COc1cc(OC)nc(NC(=O)NS(=O)(=O)c2ncccc2OCC(F)(F)F)n1 |  | inactive
O=c1n(Cl)c(=O)n(Cl)c(=O)n1Cl |  | inactive
CC(C)N1C(=O)c2ccccc2NS1(=O)=O |  | inactive
CCOP(=S)(OCC)Oc1nc(Cl)n(C(C)C)n1 |  | inactive

SMILES | AC50 | outcome
COc1cc(Cl)c(OC)cc1Cl |  | inactive
CCCC(=NOCC)C1=C(O)CC(CC(C)SCC)CC1=O (stereo not given) |  | inactive
Clc1cccc(C(Cl)(Cl)Cl)n1 |  | inactive
Clc1nc(Cl)nc(Nc2ccccc2Cl)n1 |  | inactive
CC1(C)C(C=C(Cl)Cl)C1C(=O)OC(C#N)c1cccc(Oc2ccccc2)c1 (stereo not given) |  | inactive
CCNP(=S)(OC)O/C(C)=C/C(=O)OC(C)C (stereo not given) |  | inactive
CN=C=S |  | inactive
CS(=O)(=O)c1cc(C(F)(F)F)ccc1C(=O)c1cnoc1C1CC1 |  | inactive
CCNC(=O)NC(=O)C(C#N)=NOC |  | inactive
CCCCC(O)(Cn1cncn1)c1ccc(Cl)cc1Cl (stereo not given) |  | inactive
COP(=S)(OC)Oc1ccc([N+](=O)[O-])c(C)c1 |  | inactive
C=C(C)CN(CC)c1c([N+](=O)[O-])cc(C(F)(F)F)cc1[N+](=O)[O-] |  | inactive
CN/C(=N\[N+](=O)[O-])NCc1cnc(Cl)s1 |  | inactive
C=CCOC(=O)C(C)(C)OC(=O)c1cc(-n2c(=O)cc(C(F)(F)F)n(C)c2=O)ccc1Cl | 6.97 µM (active) | 
O=C(Nc1ccccc1-c1ccc(Cl)cc1)c1cccnc1Cl |  | inactive
CCOc1cc(C(C)(C)C)ccc1C1COC(c2c(F)cccc2F)=N1 (stereo not given) | 33 µM (active) | 
CCOc1nc(C(Cl)(Cl)Cl)ns1 |  | inactive
CCC(C)n1c(=O)[nH]c(C)c(Br)c1=O (stereo not given) |  | inactive
Cn1c(-c2ccccc2)cc(-c2ccccc2)[n+]1C |  | inactive
COC(=O)NC(=S)Nc1ccccc1NC(=S)NC(=O)OC |  | inactive
